# Assay results from paper PMC7862700, “An all-to-all approach to the identification of sequence-specific readers for epigenetic DNA modifications on cytosine”.
# Assays:
# Experiment in all cases: DAPPL (digital affinity profiling via proximity ligation, sequencing); 10 mM Tris-HCl pH 7.5, 50 mM NaCl, 1 mM DTT, 4% glycerol, room temperature, 30 min; GST-TFs on glutathione beads, 16-mer random dsDNA library, 0.1% formaldehyde crosslink after washing; high values mean tight binding
# FLI1 = target: T1, FLI1 (Homo sapiens, UniProt Q01543 1-452); conditions: protein: recombinant; tags: N-terminal GST; dsDNA, one strand shown
# T1 sequence: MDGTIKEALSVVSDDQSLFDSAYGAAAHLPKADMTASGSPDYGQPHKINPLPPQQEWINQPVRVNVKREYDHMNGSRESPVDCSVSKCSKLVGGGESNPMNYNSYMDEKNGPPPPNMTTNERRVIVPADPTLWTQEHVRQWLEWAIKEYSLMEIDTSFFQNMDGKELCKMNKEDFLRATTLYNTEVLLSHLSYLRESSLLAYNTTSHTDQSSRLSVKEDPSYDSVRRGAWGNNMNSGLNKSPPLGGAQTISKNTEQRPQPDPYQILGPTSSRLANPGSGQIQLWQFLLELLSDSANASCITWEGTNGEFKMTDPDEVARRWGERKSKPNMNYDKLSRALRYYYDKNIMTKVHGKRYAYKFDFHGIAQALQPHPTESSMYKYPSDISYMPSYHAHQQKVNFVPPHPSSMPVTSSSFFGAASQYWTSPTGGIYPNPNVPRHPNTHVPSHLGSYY
# Method in brief: (§1)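 Each value of binding signal is a hexamer's read frequency for a factor divided by the same hexamer's frequency in the tag-only sample. Barcoded, bead-captured GST fusions of human transcription factors made in yeast were pooled with that sample and incubated with 200 nmole of a random double-stranded 16-mer DNA library in Tris/NaCl/DTT/glycerol buffer at room temperature for 30 min. Washing, 0.1% formaldehyde crosslinking, proximity ligation, PCR and Illumina NextSeq500 sequencing followed.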
# ELK1 = target: T2, ELK1 (Homo sapiens, UniProt P19419 1-428); conditions: protein: recombinant; tags: N-terminal GST; dsDNA, one strand shown
# T2 sequence: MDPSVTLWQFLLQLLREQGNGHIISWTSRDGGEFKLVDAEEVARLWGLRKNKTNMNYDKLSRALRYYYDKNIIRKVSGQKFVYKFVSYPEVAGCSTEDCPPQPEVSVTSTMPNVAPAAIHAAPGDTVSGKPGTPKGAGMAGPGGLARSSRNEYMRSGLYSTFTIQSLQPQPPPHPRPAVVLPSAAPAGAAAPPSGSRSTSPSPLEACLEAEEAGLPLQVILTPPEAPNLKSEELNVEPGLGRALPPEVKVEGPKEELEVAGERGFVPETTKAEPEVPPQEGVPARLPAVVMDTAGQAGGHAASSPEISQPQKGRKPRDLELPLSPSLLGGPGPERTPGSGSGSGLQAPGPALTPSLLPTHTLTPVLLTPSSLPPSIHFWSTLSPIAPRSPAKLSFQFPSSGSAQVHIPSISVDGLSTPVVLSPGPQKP
# Method in brief: as §1
# GABPA = target: T3, GABPA (Homo sapiens, UniProt Q06546 1-454); conditions: protein: recombinant; tags: N-terminal GST; dsDNA, one strand shown
# T3 sequence: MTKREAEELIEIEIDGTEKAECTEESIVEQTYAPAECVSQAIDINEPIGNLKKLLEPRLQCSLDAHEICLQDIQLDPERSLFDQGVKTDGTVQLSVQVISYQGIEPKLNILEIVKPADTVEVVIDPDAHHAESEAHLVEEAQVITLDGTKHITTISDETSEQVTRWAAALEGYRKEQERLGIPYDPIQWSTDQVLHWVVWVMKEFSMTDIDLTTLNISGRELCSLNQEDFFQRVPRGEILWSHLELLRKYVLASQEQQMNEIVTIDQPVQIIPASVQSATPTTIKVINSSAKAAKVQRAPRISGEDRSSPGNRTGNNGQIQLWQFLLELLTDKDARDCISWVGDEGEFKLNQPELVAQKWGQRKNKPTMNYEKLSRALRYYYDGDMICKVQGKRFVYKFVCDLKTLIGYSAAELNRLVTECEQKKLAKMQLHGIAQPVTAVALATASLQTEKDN
# Method in brief: as §1
# ERG = target: T4, ERG (Homo sapiens, UniProt P11308 1-479); conditions: protein: recombinant; tags: N-terminal GST; dsDNA, one strand shown
# T4 sequence: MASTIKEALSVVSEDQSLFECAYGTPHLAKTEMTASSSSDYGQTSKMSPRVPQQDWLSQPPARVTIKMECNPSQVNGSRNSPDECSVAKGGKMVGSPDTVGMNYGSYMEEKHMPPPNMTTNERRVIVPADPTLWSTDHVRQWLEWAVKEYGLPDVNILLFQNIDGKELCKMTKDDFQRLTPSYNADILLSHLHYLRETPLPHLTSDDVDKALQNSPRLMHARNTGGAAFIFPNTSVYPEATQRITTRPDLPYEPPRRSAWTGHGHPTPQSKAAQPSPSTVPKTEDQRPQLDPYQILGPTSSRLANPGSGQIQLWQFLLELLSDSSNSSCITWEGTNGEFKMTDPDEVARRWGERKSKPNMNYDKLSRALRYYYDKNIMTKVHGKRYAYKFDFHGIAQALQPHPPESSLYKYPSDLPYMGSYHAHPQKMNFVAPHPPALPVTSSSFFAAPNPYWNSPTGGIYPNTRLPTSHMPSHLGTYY
# Method in brief: as §1
# ELF1 = ELF1 (Homo sapiens, UniProt P32519 1-619); conditions: protein: recombinant; tags: N-terminal GST; dsDNA, one strand shown
# Sequence of ELF1 (P32519 whole entry): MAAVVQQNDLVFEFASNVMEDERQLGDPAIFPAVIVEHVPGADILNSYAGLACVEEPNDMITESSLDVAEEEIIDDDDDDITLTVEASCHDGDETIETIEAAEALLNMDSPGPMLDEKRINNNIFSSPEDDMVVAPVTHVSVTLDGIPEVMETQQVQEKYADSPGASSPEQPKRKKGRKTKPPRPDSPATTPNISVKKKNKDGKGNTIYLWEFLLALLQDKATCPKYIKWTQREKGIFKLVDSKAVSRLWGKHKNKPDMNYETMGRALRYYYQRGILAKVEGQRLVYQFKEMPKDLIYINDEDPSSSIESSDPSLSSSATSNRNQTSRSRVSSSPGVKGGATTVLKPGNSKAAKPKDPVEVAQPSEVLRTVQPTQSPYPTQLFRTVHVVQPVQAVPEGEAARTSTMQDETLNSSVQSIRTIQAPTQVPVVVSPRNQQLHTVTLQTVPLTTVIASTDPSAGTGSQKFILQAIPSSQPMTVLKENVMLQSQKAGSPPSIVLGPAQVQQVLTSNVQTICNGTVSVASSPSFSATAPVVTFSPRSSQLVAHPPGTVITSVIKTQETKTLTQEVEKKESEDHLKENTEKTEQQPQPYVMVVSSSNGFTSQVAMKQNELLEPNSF
# Method in brief: as §1
# EHF = target: T5, EHF (Homo sapiens, UniProt Q9NZC4 1-300); conditions: protein: recombinant; tags: N-terminal GST; dsDNA, one strand shown
# T5 sequence: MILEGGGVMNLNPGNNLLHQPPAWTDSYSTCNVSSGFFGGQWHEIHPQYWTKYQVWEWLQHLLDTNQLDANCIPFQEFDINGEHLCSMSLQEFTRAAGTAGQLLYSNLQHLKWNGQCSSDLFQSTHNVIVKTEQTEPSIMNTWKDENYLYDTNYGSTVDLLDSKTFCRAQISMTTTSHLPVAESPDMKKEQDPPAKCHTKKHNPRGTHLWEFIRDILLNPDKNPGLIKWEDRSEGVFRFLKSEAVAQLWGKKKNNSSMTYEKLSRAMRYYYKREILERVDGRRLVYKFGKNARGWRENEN
# Method in brief: as §1
# SPI1 = SPI1 (Homo sapiens, UniProt P17947 1-270); conditions: protein: recombinant; tags: N-terminal GST; dsDNA, one strand shown
# Method in brief: as §1
# SPIB = SPIB (Homo sapiens, UniProt Q01892 1-262); conditions: protein: recombinant; tags: N-terminal GST; dsDNA, one strand shown
# Sequence of SPIB (Q01892 whole entry): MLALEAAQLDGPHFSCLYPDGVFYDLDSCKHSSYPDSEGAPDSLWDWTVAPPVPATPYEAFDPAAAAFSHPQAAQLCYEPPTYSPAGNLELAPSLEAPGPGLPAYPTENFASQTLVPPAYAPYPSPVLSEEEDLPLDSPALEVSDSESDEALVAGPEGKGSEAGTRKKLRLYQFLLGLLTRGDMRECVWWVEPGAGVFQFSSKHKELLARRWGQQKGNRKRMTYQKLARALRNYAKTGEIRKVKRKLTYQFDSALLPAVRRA
# Method in brief: as §1
# ELK3 = target: T6, ELK3 (Homo sapiens, UniProt P41970 1-407); conditions: protein: recombinant; tags: N-terminal GST; dsDNA, one strand shown
# T6 sequence: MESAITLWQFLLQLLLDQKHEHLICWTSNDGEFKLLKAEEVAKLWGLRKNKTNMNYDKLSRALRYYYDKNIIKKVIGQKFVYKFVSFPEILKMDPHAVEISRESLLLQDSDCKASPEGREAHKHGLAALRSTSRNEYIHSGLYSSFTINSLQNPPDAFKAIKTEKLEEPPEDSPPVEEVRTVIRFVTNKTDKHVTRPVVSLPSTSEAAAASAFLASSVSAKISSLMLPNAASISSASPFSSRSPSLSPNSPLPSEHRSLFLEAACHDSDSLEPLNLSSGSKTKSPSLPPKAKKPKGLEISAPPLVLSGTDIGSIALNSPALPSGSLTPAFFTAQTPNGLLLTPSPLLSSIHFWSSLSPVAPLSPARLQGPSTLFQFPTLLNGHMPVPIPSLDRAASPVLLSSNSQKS
# Method in brief: as §1
# FEV = target: T7, FEV (Homo sapiens, UniProt Q99581 1-238); conditions: protein: recombinant; tags: N-terminal GST; dsDNA, one strand shown
# T7 sequence: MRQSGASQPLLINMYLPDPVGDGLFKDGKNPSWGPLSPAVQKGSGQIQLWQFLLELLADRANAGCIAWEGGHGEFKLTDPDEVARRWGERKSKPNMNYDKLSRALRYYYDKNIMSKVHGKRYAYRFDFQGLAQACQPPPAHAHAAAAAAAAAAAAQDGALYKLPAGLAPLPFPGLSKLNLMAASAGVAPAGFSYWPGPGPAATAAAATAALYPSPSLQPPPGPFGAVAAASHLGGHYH
# Method in brief: as §1
# ETV5 = ETV5 (Homo sapiens, UniProt P41161 1-510); conditions: protein: recombinant; tags: N-terminal GST; dsDNA, one strand shown
# Sequence of ETV5 (P41161 whole entry): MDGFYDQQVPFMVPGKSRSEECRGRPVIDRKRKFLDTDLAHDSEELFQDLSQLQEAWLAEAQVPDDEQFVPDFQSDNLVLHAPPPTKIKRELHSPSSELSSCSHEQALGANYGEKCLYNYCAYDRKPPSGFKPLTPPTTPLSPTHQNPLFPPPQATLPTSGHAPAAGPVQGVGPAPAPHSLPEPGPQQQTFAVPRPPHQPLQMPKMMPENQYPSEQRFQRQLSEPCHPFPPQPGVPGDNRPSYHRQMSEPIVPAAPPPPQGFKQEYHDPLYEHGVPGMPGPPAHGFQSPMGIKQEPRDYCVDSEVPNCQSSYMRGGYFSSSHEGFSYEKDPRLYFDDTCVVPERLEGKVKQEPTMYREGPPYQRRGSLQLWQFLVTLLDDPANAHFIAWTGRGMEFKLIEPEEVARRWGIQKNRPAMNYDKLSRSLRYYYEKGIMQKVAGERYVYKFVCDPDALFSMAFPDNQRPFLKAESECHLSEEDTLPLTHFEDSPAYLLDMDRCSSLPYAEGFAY
# Method in brief: as §1
# HSF1 = HSF1 (Homo sapiens, UniProt Q00613 1-529); conditions: protein: recombinant; tags: N-terminal GST; chain copies: 3; dsDNA, one strand shown
# Sequence of HSF1 (Q00613 whole entry): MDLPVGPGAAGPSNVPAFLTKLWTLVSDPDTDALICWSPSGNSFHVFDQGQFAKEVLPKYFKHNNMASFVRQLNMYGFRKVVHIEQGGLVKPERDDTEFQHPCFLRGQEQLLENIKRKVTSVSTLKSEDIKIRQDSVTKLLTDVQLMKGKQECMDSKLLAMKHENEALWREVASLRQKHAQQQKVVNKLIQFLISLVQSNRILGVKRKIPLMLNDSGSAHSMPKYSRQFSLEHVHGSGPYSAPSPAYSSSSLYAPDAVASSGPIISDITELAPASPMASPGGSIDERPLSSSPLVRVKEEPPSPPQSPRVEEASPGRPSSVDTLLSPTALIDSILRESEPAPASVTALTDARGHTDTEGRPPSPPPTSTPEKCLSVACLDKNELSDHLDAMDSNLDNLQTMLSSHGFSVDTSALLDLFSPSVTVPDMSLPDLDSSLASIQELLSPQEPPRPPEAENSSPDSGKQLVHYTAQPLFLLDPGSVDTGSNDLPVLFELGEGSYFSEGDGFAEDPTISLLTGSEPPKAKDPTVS
# Method in brief: as §1
# SPIC = target: T8, SPIC (Homo sapiens, UniProt Q8N5J4 1-248); conditions: protein: recombinant; tags: N-terminal GST; dsDNA, one strand shown
# T8 sequence: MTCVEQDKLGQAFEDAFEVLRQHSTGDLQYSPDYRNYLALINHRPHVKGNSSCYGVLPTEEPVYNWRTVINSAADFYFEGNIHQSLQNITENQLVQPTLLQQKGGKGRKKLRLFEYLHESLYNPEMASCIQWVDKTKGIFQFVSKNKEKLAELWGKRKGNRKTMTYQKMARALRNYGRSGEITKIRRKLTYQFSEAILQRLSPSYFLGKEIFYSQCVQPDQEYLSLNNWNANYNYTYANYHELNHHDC
# Method in brief: as §1
# ELF4 = ELF4 (Homo sapiens, UniProt Q99607 1-663); conditions: protein: recombinant; tags: N-terminal GST; dsDNA, one strand shown
# Sequence of ELF4 (Q99607 whole entry): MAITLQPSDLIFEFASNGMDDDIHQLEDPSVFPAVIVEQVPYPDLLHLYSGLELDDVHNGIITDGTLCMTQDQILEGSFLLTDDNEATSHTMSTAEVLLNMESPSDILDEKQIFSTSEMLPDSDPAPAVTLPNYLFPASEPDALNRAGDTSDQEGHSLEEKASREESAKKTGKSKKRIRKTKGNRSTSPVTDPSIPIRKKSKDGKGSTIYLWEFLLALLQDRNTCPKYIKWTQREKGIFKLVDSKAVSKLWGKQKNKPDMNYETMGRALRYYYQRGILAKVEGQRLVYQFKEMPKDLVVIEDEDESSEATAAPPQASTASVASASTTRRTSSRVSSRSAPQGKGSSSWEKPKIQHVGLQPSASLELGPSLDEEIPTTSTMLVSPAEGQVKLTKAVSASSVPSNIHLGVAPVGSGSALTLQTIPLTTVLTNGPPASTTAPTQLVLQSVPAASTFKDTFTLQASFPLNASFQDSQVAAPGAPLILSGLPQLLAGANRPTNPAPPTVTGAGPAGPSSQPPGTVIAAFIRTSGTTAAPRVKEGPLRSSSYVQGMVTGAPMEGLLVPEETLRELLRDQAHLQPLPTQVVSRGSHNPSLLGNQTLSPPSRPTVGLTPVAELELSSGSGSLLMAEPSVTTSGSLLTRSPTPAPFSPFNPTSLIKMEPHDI
# Method in brief: as §1
# ELK4 = target: T9, ELK4 (Homo sapiens, UniProt P28324-2 1-405); conditions: protein: recombinant; tags: N-terminal GST; dsDNA, one strand shown
# T9 sequence: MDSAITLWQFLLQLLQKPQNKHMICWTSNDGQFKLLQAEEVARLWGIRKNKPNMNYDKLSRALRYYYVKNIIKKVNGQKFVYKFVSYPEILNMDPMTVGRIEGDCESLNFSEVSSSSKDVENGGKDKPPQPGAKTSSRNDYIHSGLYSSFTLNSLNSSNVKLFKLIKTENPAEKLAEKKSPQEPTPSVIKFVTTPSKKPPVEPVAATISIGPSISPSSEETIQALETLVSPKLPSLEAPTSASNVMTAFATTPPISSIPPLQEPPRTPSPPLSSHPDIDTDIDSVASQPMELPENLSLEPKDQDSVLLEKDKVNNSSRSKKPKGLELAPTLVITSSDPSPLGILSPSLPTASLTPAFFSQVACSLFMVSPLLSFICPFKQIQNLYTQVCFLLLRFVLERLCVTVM
# Method in brief: as §1
# ETV2 = target: T10, ETV2 (Homo sapiens, UniProt O00321 1-342); conditions: protein: recombinant; tags: N-terminal GST; dsDNA, one strand shown
# T10 sequence: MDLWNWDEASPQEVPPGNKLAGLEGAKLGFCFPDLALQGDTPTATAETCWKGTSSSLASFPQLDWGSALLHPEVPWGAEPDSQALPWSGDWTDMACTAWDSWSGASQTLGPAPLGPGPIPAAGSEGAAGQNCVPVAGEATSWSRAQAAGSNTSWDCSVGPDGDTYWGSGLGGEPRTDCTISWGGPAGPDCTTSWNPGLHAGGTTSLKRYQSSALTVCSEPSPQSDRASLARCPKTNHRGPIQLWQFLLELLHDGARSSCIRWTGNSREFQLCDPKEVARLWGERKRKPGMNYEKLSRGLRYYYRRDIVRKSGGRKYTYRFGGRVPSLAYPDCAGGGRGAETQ
# Method in brief: as §1
# ELF3 = target: T11, ELF3 (Homo sapiens, UniProt P78545 1-371); conditions: protein: recombinant; tags: N-terminal GST; dsDNA, one strand shown
# T11 sequence: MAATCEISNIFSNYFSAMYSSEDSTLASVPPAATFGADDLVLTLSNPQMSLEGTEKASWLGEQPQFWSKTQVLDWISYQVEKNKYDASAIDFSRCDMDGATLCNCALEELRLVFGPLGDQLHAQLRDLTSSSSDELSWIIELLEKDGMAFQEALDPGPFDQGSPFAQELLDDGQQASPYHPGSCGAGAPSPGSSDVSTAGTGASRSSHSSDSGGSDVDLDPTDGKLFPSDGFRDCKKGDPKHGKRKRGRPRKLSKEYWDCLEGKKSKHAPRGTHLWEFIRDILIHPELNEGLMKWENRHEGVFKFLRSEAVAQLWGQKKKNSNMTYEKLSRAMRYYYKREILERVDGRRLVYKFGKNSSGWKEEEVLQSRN
# Method in brief: as §1
# CRX = CRX (Homo sapiens, UniProt O43186 1-299); conditions: protein: recombinant; tags: N-terminal GST; dsDNA, one strand shown
# Sequence of CRX (O43186 whole entry): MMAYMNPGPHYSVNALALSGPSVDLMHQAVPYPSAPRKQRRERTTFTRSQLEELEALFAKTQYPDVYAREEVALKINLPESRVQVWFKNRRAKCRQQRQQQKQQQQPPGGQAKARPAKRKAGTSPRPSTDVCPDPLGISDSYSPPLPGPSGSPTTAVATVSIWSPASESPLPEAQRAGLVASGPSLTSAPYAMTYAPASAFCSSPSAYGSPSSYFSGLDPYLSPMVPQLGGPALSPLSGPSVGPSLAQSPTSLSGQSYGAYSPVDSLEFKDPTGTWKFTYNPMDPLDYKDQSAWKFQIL
# Method in brief: as §1
# ETV1 = ETV1 (Homo sapiens, UniProt P50549 1-477); conditions: protein: recombinant; tags: N-terminal GST; dsDNA, one strand shown
# Sequence of ETV1 (P50549 whole entry): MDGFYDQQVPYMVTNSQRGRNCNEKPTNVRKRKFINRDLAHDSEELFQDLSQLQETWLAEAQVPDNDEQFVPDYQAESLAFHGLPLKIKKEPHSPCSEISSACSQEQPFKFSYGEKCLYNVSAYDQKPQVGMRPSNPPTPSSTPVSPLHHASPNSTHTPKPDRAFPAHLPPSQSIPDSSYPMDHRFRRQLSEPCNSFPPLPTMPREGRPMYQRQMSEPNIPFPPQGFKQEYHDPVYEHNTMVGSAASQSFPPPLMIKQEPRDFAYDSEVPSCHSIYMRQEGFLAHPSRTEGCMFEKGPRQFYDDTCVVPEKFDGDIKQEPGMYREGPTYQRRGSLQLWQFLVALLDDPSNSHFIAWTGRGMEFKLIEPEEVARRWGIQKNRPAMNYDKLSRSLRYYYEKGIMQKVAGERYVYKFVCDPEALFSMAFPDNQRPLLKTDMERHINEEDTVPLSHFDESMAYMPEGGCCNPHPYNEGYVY
# Method in brief: as §1
sequence,measurement,setting,value
CCAAAA,binding signal,FLI1,"1.09 fold enrichment (6-mer frequency, TF over GST control)"
same,binding signal,ELK1,"1.13 fold enrichment (6-mer frequency, TF over GST control)"
same,binding signal,GABPA,"1.16 fold enrichment (6-mer frequency, TF over GST control)"
same,binding signal,ERG,"1.12 fold enrichment (6-mer frequency, TF over GST control)"
same,binding signal,ELF1,"1.17 fold enrichment (6-mer frequency, TF over GST control)"
same,binding signal,EHF,"1.15 fold enrichment (6-mer frequency, TF over GST control)"
same,binding signal,SPI1,"1.29 fold enrichment (6-mer frequency, TF over GST control)"
same,binding signal,SPIB,"1.12 fold enrichment (6-mer frequency, TF over GST control)"
same,binding signal,ELK3,"1.13 fold enrichment (6-mer frequency, TF over GST control)"
same,binding signal,FEV,"1.2 fold enrichment (6-mer frequency, TF over GST control)"
same,binding signal,ETV5,"1.19 fold enrichment (6-mer frequency, TF over GST control)"
same,binding signal,HSF1,"1.17 fold enrichment (6-mer frequency, TF over GST control)"
same,binding signal,SPIC,"1.05 fold enrichment (6-mer frequency, TF over GST control)"
same,binding signal,ELF4,"1.19 fold enrichment (6-mer frequency, TF over GST control)"
same,binding signal,ELK4,"1.05 fold enrichment (6-mer frequency, TF over GST control)"
same,binding signal,ETV2,"1.28 fold enrichment (6-mer frequency, TF over GST control)"
same,binding signal,ELF3,"1.03 fold enrichment (6-mer frequency, TF over GST control)"
same,binding signal,CRX,"1.06 fold enrichment (6-mer frequency, TF over GST control)"
same,binding signal,ETV1,"1.18 fold enrichment (6-mer frequency, TF over GST control)"
